FMDV inh = High Throughput Screening for Foot and Mouth Disease Virus Antivirals. 410,000 tested, 1.2% active. FMDV antiviral cell-based qHTS. Potency, µM (series often up to 57.9 µM), actives largely listed as inhibitors; calls by dose curve; tested in HEK293T cells; further: read-out not given here; nearly all actives have a fitted effect of over 45% in size
HCMV antiviral = qHTS Assay for inhibitors of the human cytomegalovirus (HCMV); HFF cells, HCMV-luciferase reporter, 72 h; stronger effect = lower value; activity change, negative = inhibition, % at 57.5 µM; 410,000 tested, 4.5% active; AID 1259415, 2018; in the data active means activity change below about -60%; inconclusive means no clear call, values can overlap the other calls; inactive means above about -39%
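Compounds were evaluated in HFFs infected with an HCMV luciferase reporter virus (MOI 1 PFU/cell). Luciferase in lysates collected 72 h post infection served as the replication measure.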
Lassa entry inh = qHTS for Inhibitors of binding or entry into cells for Lassa Virus. Lassa virus pseudotype entry inhibition, cell reporter. Potency, µM (series often up to 37.9 µM), actives largely listed as inhibitors. 300,000 tested, 1.2% active. AID 540256, 2011; calls by dose curve; tested in HEK293 cells; further: nearly all actives have a fitted effect of over 50% in size
Marburg entry inh = qHTS for inhibitors of binding or entry into cells for Marburg Virus; AID 540276, 2011; 300,000 tested, 1.8% active; Potency, µM (titrated, usually from 37.8 µM), most hits filed as inhibitors; Marburg virus pseudotyped entry inhibition, cell reporter; calls by dose curve; tested in HEK293 cells
Each line names hits and unclear results; the compound was inactive in the other large screens; ! = a repeat was not active. An excerpt weighted towards active compounds, which were near 6.2% of everything screened.

COC(=O)[C@]12CCCCC=C1N(Cc1ccc(Cl)cc1Cl)C(=O)[C@H](CC(=O)NCc1ccc(OC)c(OC)c1)C2	FMDV inh 32µM, HCMV antiviral -70 (no result: Lassa entry inh, Marburg entry inh)
Cc1cc(C)c2cc(C#N)c(N3CCCN(C(=S)NCCCN(C)C)CC3)nc2c1	Marburg entry inh inconclusive
CC(C)C[C@@H](CN1CCC[C@@H]1CN1C(=S)NC[C@@H]1Cc1ccccc1)N1C[C@H](Cc2ccc(O)cc2)N(CC2CCCCC2)C1=S	none (no result: Lassa entry inh, Marburg entry inh)
COCCCN=C1NN=C(c2cc(C)n(-c3ccccc3)c2C)CS1	none
CCOC(=O)c1[nH]c(C)c(C(=O)N2CCc3ccccc32)c1C	HCMV antiviral -92, Lassa entry inh inconclusive, Marburg entry inh inconclusive
OCCN1CCN(CCCN2c3ccccc3Sc3ccc(C(F)(F)F)cc32)CC1	FMDV inh inconclusive, Lassa entry inh 7.3µM, Marburg entry inh 13µM
Cc1nn(Cc2ccc(C(=O)NC(C)(C)C)o2)c(C)c1Br	FMDV inh inconclusive, HCMV antiviral -80, Marburg entry inh inconclusive
CC1CCN(c2ccc(-c3cccc(NS(=O)(=O)c4ccc(F)cc4F)c3)nn2)CC1	HCMV antiviral -100 (no result: Marburg entry inh)
Cc1ccc(-c2c[n+](CC(=O)N3c4ccccc4Sc4ccccc43)c3n2CCC3)cc1	FMDV inh inconclusive, HCMV antiviral -87
CCOc1ccccc1C1NC(=O)NC(C)=C1C(=O)OC1CCCCC1 (configuration not stated)	Lassa entry inh inconclusive (no result: FMDV inh)
CN(CC(=O)NCc1ccc(Cl)cc1)S(=O)(=O)c1ccc2c(c1)c(=O)n(C)c(=O)n2C	none
CC(=O)OC[C@@H]1CN(Cc2ccccc2)C[C@H](n2cnc3c(N(C)C(C)C)ncnc32)O1	none (no result: Lassa entry inh, Marburg entry inh)
NC(=O)C1CCN(C2=C(NS(=O)(=O)c3ccccc3)C(=O)c3ccccc3C2=O)CC1	FMDV inh inconclusive, Lassa entry inh inconclusive, Marburg entry inh inconclusive
CCC(=O)Nc1cc(C)c(O)c(-c2nc3ncccc3o2)c1	none (no result: Marburg entry inh)
CC1Cc2cc(S(=O)(=O)N3CCC(C(=O)Nc4ccccn4)CC3)ccc2N1C(=O)C1CCC1 (configuration not stated)	FMDV inh inconclusive, HCMV antiviral -72.8, Lassa entry inh inconclusive, Marburg entry inh inconclusive
CCc1cccc(NC(=O)CSc2nc3ccsc3c(=O)n2CC)c1	FMDV inh inconclusive, Lassa entry inh inconclusive, Marburg entry inh inconclusive
CCSc1oc(-c2cccs2)nc1S(=O)(=O)c1ccccc1	none (no result: Lassa entry inh, Marburg entry inh)
O=[N+]([O-])c1ccccc1-c1onc(-c2ccccc2Br)c1Br	none (no result: FMDV inh, Lassa entry inh, Marburg entry inh)
O=S(=O)(Nc1cccc(-c2ccc(N3CCCCC3)nn2)c1)c1ccc(F)cc1F	none (no result: Marburg entry inh)
Cc1csc2c(NC3CCN(Cc4ccccc4)CC3)ncnc12	Marburg entry inh 2.8µM
O=C(c1csnn1)N1CCC2(CC1)CN(C(c1ccccc1)c1ccccc1)C2	none (no result: HCMV antiviral, Lassa entry inh, Marburg entry inh)
C=CCNC(=S)N/N=C/c1ccc(C)cc1C	HCMV antiviral -62, Lassa entry inh inconclusive, Marburg entry inh inconclusive
O=C1C=CC(O)C2(CO)OC12 (configuration not stated)	FMDV inh 28.2µM (no result: Lassa entry inh, Marburg entry inh)
COc1ccc(-c2cn[nH]c2-c2ccc(OCc3ccccc3)cc2O)cc1	HCMV antiviral -71, Lassa entry inh 3.5µM, Marburg entry inh inconclusive
COC(=O)c1ccc2c(=O)n(CCCCCC(=O)O)c(=O)[nH]c2c1	FMDV inh 25µM
N=c1c2c(n(Cc3ccc(F)cc3)c3c1CCC3)CCC2	HCMV antiviral -99.7, Marburg entry inh inconclusive
O=C(NCc1ccc2c(c1)OCO2)c1nc(S(=O)(=O)Cc2ccccc2)ncc1Cl	FMDV inh 16µM, HCMV antiviral -103, Lassa entry inh inconclusive, Marburg entry inh inconclusive
CCN1CCCC(C2NC3CCCCC3S2)C1 (configuration not stated)	none (no result: FMDV inh, HCMV antiviral, Lassa entry inh)
CCOC(=O)N1CCC(NC(=O)C2CCCN(Cc3nc(-c4cccc(C)c4)oc3C)C2)CC1 (configuration not stated)	FMDV inh inconclusive, HCMV antiviral -73, Lassa entry inh inconclusive, Marburg entry inh inconclusive
CC1CC(C)CN(C(=S)SCc2nc(N)nc(Nc3ccccc3)n2)C1 (configuration not stated)	HCMV antiviral -65, Marburg entry inh inconclusive
CCc1cccc(C)c1NS(=O)(=O)c1c(C(=O)N2CCC(C)CC2)c(C)n(C)c1C	none (no result: Marburg entry inh)
CC(C)NC(=O)N(C)C[C@@H]1OCc2cn(nn2)CCCC(=O)N([C@@H](C)CO)C[C@H]1C	none (no result: FMDV inh, Lassa entry inh, Marburg entry inh)
CCOc1ccc(N(CC(=O)NC2CCCCC2)C(=O)CSc2nnc(COc3ccccc3)o2)cc1	none
c1ccc(CN2CCC(Nc3ncnc4sccc34)CC2)cc1	none
COc1ccnc(Oc2ccc(F)cc2)c1C(=O)N/C=N/OCc1ccc(Cl)cc1Cl	Marburg entry inh 13µM (no result: FMDV inh)
Cc1cc(NC(=O)C2CCCCC2)n(-c2nc3ccccc3[nH]2)n1	Lassa entry inh inconclusive
CC(=O)N1c2ccc(S(=O)(=O)N3CCC(C(=O)Nc4ccc(C)cn4)CC3)cc2CC1C (configuration not stated)	FMDV inh inconclusive, HCMV antiviral -80.2 (no result: Lassa entry inh, Marburg entry inh)
C=CCn1c(O)c(N=Nc2ccccc2O)c2ccccc21	none (no result: Lassa entry inh, Marburg entry inh)
C/C(=N\NC(=S)NC(C)C)c1ccc(Cl)s1	none
COc1ccc(C(=O)c2no[n+]([O-])c2C(=O)c2ccc(OC)cc2)cc1	FMDV inh 40µM, HCMV antiviral -105, Lassa entry inh inconclusive
Cc1ccc(C(=O)N2CCOCC2)cc1[N+](=O)[O-]	none
Cc1ccc(/C=C/c2ccc(N(C)C)cc2)[n+](C)c1	HCMV antiviral -98 (no result: Lassa entry inh, Marburg entry inh)
CCOc1cc2c3c(c1)C(C)=CC(C)(C)N3C(=O)C2=O	HCMV antiviral -62.8 (no result: Lassa entry inh, Marburg entry inh)
COc1ccc(S(=O)(=O)N(CC(=O)NCc2ccccc2OC)c2ccc(C)cc2)cc1	HCMV antiviral -68 (no result: Marburg entry inh)
CC(C)[C@H](NC(=O)N1c2ccccc2NC(=O)[C@@H]1C(C)C)C(=O)N1CCC(C(=O)O)CC1	none (no result: Lassa entry inh, Marburg entry inh)
N#C/C(=N\Nc1ccc(Cl)cc1)C(=N)N1CCCCCC1	none
CC(C)N(C(=O)c1cc2c(Cl)nc3ccccc3c2s1)C1CCCCC1	none
CN(CC(=O)Nc1cccc(F)c1)C(=O)c1cccc(S(=O)(=O)N2CCN(c3ccccc3)CC2)c1	FMDV inh inconclusive, HCMV antiviral -76.7, Marburg entry inh inconclusive
CCOc1ccc(-c2cc(NC(=O)c3ccccc3)c(C(=O)OC)s2)cc1	Lassa entry inh inconclusive
CC1CCN(C(=O)CSc2n[nH]c(-c3ccc(F)cc3)n2)CC1	Lassa entry inh inconclusive (no result: Marburg entry inh)
Cc1cc(C(=O)COc2ccccc2C(N)=O)c(C)n1CC1CCCO1 (configuration not stated)	FMDV inh 28µM, HCMV antiviral -62, Marburg entry inh inconclusive
CC(C)C[C@H]1COc2c(Cl)cccc2S(=O)(=O)N1Cc1cccc(Cl)c1	Marburg entry inh inconclusive (no result: FMDV inh, Lassa entry inh)
COC(=O)[C@]1(C#N)CC(=O)N([C@H](c2ccccc2)[C@H](O)c2ccccc2)[C@@H]1c1ccccc1	none (no result: FMDV inh, Lassa entry inh, Marburg entry inh)
COc1ccc(N(CC(=O)N/N=C/c2ccc(OC3CSC3)cc2)S(=O)(=O)c2ccccc2)cc1	HCMV antiviral inconclusive, Lassa entry inh inconclusive, Marburg entry inh inconclusive
COC(=O)C1=C(C)N(CC#C[Si](C)(C)C)C(=O)N(C(C)=O)C1c1ccccc1 (configuration not stated)	none (no result: FMDV inh, HCMV antiviral, Lassa entry inh)

Source: PubChem (National Center for Advancing Translational Sciences (NCATS))
